Reference: PubChem BioAssay (NCATS)
Records with an inconclusive call do not appear. Where a call stands in place of a potency, no number is given. Active and inactive are the calls of the source. Calls come from the whole dose curve; as a rule, active = well fitted inhibition curve with a large enough effect; inconclusive = small, poorly fitted or top-dose-only effect; inactive = flat fitted curve, though single readings scatter.

test system: CP286; assay: qHTS profiling for inhibitors of Plasmodium falciparum proliferation (AID 504749); note: nearly all actives have a fitted effect of over 60% in size; details: P. falciparum in erythrocytes, SYBR Green DNA, 72 h; series mostly up to 28.7 µM
How it was run: (§1)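 Readout was DNA-dye fluorescence from lysed cultures, ex 485/em 535 nm. Parasitized red cells had grown 72 h with compound; data scaled between 0.29 uM artemisinin and DMSO wells and corrected using vehicle-only plates.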
Potency is the fitted concentration of half-maximal effect.

Compound	Potency
C=Cc1ccc(S(=O)(=O)O)cc1	inactive
OCC1(CO)COC(C(Cl)(Cl)Cl)OC1	inactive
CC(C)(C)CC(C)(C)c1cc(Cc2cc(C(C)(C)CC(C)(C)C)cc(-n3nc4ccccc4n3)c2O)c(O)c(-n2nc3ccccc3n2)c1	inactive
O=C(O)c1ccc(OCCn2ccnc2)cc1	inactive
CC(C)c1ncc([N+](=O)[O-])n1C	inactive
CN1c2c(nc(N)[nH]c2=O)NCC1CNc1ccc(C(=O)NC(CCC(=O)O)C(=O)O)cc1 (stereo not drawn)	inactive
N=C(N)n1cccn1	inactive
N[C@H](CC(=O)O)C(=O)O	inactive
NCC(O)CC(=O)O (stereo not drawn)	inactive
CCN(CC)C(=O)c1cccnc1	inactive
CCOC(C)OCC	inactive
FCOC(C(F)(F)F)C(F)(F)F	inactive
CN[C@@H]1[C@H](O[C@H]2[C@H](O[C@H]3[C@H](O)[C@@H](O)[C@H](N=C(N)N)[C@@H](O)[C@@H]3N=C(N)N)O[C@@H](C)[C@]2(O)C=O)O[C@@H](CO)[C@H](O)[C@H]1O	inactive
CC(C)[C@@H](N)C(=O)O	inactive
O=C(O)COc1ccc(CCNS(=O)(=O)c2ccccc2)s1	inactive
CC(=O)Nc1ccc(OC(=O)c2ccccc2O)cc1	inactive
CC(C)O	inactive
C=CC[C@@H]1/C=C(\C)C[C@H](C)C[C@H](OC)[C@H]2O[C@@](O)(C(=O)C(=O)N3CCCC[C@H]3C(=O)O[C@H](/C(C)=C/[C@@H]3CC[C@@H](O)[C@H](OC)C3)[C@H](C)[C@@H](O)CC1=O)[C@H](C)C[C@@H]2OC	1000 nM (active)
Cc1cc(=O)c(C(=O)N[C@@H](C(=O)N[C@@H]2C(=O)N3C(C(=O)O)=C(CSc4nnnn4C)CS[C@H]23)c2ccc(O)cc2)c[nH]1	inactive

test system: CP291; assay: as above; details: P. falciparum in erythrocytes, SYBR Green DNA, 72 h; series mostly up to 28.7 µM
How it was run: as §1

Compound	Potency
CC/C=C\C/C=C\C/C=C\C/C=C\C/C=C\C/C=C\CCC(=O)O	inactive
O=C(O)/C=C/c1ccccc1	inactive
CC(=O)Oc1cccc(C(=O)O)c1OC(C)=O	inactive
CC(CNC(=O)c1cccnc1)NC(=O)c1cccnc1 (stereo not drawn)	inactive
CN=C1C=CC(=C(c2ccc(N(C)C)cc2)c2ccc(N(C)C)cc2)C=C1	1070 nM (active)
CC/C(=C(/CC)c1ccc(OP(=O)(O)O)cc1)c1ccc(OP(=O)(O)O)cc1	inactive
ClC(Cl)Cl	inactive
CCCCCCCCCCCCCCCCCC[N+](C)(C)CCC[Si](OC)(OC)OC	inactive
Oc1cc(O)cc(O)c1	inactive
CC(=O)Nc1c(I)c(C(=O)O)c(I)c(N(C)C(C)=O)c1I	inactive
CC(C)CCC[C@@H](C)[C@H]1CC[C@H]2[C@@H]3CC=C4C[C@@H](O)CC[C@]4(C)[C@H]3CC[C@]12C	inactive
CCCCCCCCCCCCOCCCN	inactive
CC(C)(C)c1ccc2c(S(=O)(=O)O)c(C(C)(C)C)ccc2c1	inactive
CCSc1ccc2c(c1)N(CCCN1CCN(C)CC1)c1ccccc1S2	inactive
c1ccc(-n2cnnn2)cc1	inactive
CN1CCC(OC(=O)C(Oc2ccc(Cl)cc2)Oc2ccc(Cl)cc2)CC1	inactive
CC(C)Cc1ccc([C@@H](C)C(=O)NS(C)(=O)=O)cc1	inactive
CCCc1ccc(C(=O)O)cc1	inactive
CNC(=O)c1c(I)c(C(=O)NCC(=O)Nc2c(I)c(C(=O)O)c(I)c(C(=O)NCCO)c2I)c(I)c(N(C)C(C)=O)c1I	inactive
CC1CC(O)CC(C)(C)C1 (stereo not drawn)	inactive

Compound	Potency
C=Cc1ccc(S(=O)(=O)O)cc1	inactive
OCC1(CO)COC(C(Cl)(Cl)Cl)OC1	inactive
CC(C)(C)CC(C)(C)c1cc(Cc2cc(C(C)(C)CC(C)(C)C)cc(-n3nc4ccccc4n3)c2O)c(O)c(-n2nc3ccccc3n2)c1	inactive
O=C(O)c1ccc(OCCn2ccnc2)cc1	inactive
CC(C)c1ncc([N+](=O)[O-])n1C	inactive
CN1c2c(nc(N)[nH]c2=O)NCC1CNc1ccc(C(=O)NC(CCC(=O)O)C(=O)O)cc1 (stereo not drawn)	inactive
N=C(N)n1cccn1	inactive
N[C@H](CC(=O)O)C(=O)O	inactive
NCC(O)CC(=O)O (stereo not drawn)	inactive
CCN(CC)C(=O)c1cccnc1	inactive
CCOC(C)OCC	inactive
FCOC(C(F)(F)F)C(F)(F)F	inactive
CN[C@@H]1[C@H](O[C@H]2[C@H](O[C@H]3[C@H](O)[C@@H](O)[C@H](N=C(N)N)[C@@H](O)[C@@H]3N=C(N)N)O[C@@H](C)[C@]2(O)C=O)O[C@@H](CO)[C@H](O)[C@H]1O	inactive
CC(C)[C@@H](N)C(=O)O	inactive
O=C(O)COc1ccc(CCNS(=O)(=O)c2ccccc2)s1	inactive
CC(=O)Nc1ccc(OC(=O)c2ccccc2O)cc1	inactive
CC(C)O	inactive
C=CC[C@@H]1/C=C(\C)C[C@H](C)C[C@H](OC)[C@H]2O[C@@](O)(C(=O)C(=O)N3CCCC[C@H]3C(=O)O[C@H](/C(C)=C/[C@@H]3CC[C@@H](O)[C@H](OC)C3)[C@H](C)[C@@H](O)CC1=O)[C@H](C)C[C@@H]2OC	6750 nM (active)
Cc1cc(=O)c(C(=O)N[C@@H](C(=O)N[C@@H]2C(=O)N3C(C(=O)O)=C(CSc4nnnn4C)CS[C@H]23)c2ccc(O)cc2)c[nH]1	inactive
